Bioassay records: PubChem BioAssay, National Center for Advancing Translational Sciences (NCATS)
JMJD2A Tudor = qHTS Assay for Inhibitors of JMJD2A-Tudor Domain. Lysine-specific demethylase 4A (Homo sapiens), O75164. AlphaScreen JMJD2A-Tudor / H3K4me3 peptide binding. Potency, µM (series often up to 114 µM), for inactives: at the top dose activity change, negative = inhibition, usual class: inhibitors. 390,000 tested, 4.4% active. AID 504339, 2011; also: potency is read from the fitted curve at half-maximal effect; % is scaled to controls: 0 for no effect and ±100 for the full control effect; nearly all actives have a fitted effect of over 50% in size
G9a inh-1 = qHTS Assay for Inhibitors of Histone Lysine Methyltransferase G9a; AID 504332, 2011; G9a H3K9 monomethylation, AlphaScreen, 2 h; Potency, µM (top dose mostly 102 µM), for inactives: top-dose activity, negative = inhibition, most hits filed as inhibitors; 350,000 tested, 8.8% active; also: potency is read from the fitted curve at half-maximal effect; % is scaled to controls: 0 for no effect and ±100 for the full control effect; nearly all actives have a fitted effect of over 75% in size
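Methyltransferase reactions run at room temperature for 2 h (20 nM enzyme, 500 nM biotin-H3K9 peptide, 20 uM SAM) after a 15 min compound preincubation; product detected by AlphaScreen beads and anti-H3K9me1 antibody.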
GLS inh = qHTS for Inhibitors of Glutaminase (GLS) | Glutaminase kidney isoform, mitochondrial (Homo sapiens), O94925 | AID 624170, 2012 | Potency, µM (series often up to 45.5 µM), for inactives: at the highest dose activity change, negative = inhibition, usual class: inhibitors | 410,000 tested, 0.21% active | GLS enzymatic activity, qHTS titration; also: potency is read from the fitted curve at half-maximal effect; % is scaled to controls: 0 for no effect and ±100 for the full control effect
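hKGA in 45 mM KH2PO4 (pH 8.2), 0.02% Tween-20 with compound, then 1mM L-Glutamine (stock as added) plus glutamate oxidase/HRP/Amplex red coupling mix. Fluorescence read initially and after 30 min at RT; signal change reflects glutamate formation.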
HP1b chromo inh = HTS for Inhibitors of HP1-beta Chromodomain Interactions with Methylated Histone Tails. Potency, µM (highest dose often 114 µM), without a hit: top-dose activity change, negative = inhibition, hits mostly inhibitors. AlphaScreen HP1-beta / biotin-H3K9me3 peptide binding. 390,000 tested, 0.56% active. Chromobox protein homolog 1 (Homo sapiens), P83916; also: potency is read from the fitted curve at half-maximal effect; nearly all actives have a fitted effect of over 70% in size
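AlphaScreen: HP1-beta (50 nM) preformed 30 min with biotin-H3(1-18)K9me3 peptide (50 nM) in PBS pH 7.4, 0.01% Tween-20. Compound added for 30 min at RT, then streptavidin donor/nickel chelate acceptor beads (10 ug/mL) for 30 min.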
BAZ2B block = qHTS Assay for Inhibitors of BAZ2B | 360,000 tested, 4.4% active | Potency, µM (doses to about 114 µM), inactives show top-dose activity change, negative = inhibition, usual class: inhibitors | AlphaScreen BAZ2B-H3K14Ac peptide displacement; also: potency is read from the fitted curve at half-maximal effect; % is scaled to controls: 0 for no effect and ±100 for the full control effect; nearly all actives have a fitted effect of over 60% in size
Target sequence (Q9UIF8 whole entry, looked up): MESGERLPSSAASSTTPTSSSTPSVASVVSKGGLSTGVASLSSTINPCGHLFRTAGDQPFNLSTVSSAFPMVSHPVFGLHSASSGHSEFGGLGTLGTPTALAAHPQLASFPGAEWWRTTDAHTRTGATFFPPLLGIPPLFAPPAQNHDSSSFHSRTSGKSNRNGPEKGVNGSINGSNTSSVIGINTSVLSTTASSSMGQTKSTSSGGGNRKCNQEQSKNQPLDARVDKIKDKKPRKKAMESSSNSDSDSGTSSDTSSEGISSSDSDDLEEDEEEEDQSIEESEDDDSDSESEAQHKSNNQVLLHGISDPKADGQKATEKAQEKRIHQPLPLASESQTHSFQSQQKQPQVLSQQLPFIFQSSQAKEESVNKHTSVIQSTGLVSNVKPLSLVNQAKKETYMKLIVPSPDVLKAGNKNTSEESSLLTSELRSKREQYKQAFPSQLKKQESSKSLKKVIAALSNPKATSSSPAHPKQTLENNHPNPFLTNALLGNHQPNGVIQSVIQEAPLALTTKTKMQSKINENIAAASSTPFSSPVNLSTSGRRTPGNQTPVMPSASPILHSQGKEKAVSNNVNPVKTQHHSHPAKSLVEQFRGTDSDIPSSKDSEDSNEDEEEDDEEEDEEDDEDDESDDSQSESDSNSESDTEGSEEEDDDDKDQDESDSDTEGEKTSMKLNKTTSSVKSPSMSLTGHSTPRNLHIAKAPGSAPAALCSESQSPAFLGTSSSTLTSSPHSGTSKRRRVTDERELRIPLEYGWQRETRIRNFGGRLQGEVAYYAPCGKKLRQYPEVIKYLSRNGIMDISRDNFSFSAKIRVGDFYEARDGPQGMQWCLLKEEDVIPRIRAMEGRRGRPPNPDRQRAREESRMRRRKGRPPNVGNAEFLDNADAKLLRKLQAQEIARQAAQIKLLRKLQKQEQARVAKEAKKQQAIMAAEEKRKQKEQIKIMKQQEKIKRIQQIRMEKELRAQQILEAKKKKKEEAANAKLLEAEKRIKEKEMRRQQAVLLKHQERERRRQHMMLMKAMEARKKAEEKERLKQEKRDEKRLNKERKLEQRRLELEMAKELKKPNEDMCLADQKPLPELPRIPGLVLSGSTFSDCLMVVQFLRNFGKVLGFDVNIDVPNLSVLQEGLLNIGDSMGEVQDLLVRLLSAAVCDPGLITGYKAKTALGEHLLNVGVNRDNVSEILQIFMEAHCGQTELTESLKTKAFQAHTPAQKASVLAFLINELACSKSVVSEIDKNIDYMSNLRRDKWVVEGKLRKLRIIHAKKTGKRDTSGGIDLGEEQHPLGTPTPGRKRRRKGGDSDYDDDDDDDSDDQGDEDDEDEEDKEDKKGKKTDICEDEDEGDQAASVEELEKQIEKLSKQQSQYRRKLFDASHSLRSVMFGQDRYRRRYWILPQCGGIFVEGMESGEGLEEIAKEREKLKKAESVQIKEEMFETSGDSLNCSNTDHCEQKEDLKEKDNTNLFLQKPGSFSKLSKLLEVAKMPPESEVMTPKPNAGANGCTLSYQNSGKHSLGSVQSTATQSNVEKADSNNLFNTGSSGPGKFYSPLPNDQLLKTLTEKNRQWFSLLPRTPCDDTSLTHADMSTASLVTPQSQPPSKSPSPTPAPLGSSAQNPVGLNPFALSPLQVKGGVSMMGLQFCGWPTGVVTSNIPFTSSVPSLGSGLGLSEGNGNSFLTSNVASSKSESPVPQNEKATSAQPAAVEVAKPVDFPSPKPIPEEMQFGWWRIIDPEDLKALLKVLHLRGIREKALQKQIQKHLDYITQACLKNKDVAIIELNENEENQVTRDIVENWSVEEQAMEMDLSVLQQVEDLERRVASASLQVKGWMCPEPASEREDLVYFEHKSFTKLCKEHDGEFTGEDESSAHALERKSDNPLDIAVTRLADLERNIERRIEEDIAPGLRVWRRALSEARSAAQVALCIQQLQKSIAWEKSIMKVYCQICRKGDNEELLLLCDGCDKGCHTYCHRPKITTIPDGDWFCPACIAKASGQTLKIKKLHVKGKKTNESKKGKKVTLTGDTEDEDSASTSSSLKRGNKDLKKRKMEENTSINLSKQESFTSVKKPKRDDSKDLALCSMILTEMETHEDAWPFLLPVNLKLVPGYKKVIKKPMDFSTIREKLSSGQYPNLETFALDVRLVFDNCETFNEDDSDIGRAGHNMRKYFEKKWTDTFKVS
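Multi-concentration screen (max 110 uM) measuring displacement of acetylated histone H3 peptide from BAZ2B by AlphaScreen, using 50 nM protein, 50 nM peptide and 10 ug/mL streptavidin donor plus Ni-chelate acceptor beads.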
JMJD2E confirm = Confirmation qHTS Assay for Inhibitors of Human Jumonji Domain Containing 2E (JMJD2E); shares compounds with JMJD2A Tudor; Recombinant JMJD2E, FDH-coupled NADH fluorescence (FDH is formaldehyde dehydrogenase); Potency, µM (top dose mostly 56.8 µM), inactives show at the highest dose activity change, negative = inhibition, most hits filed as inhibitors; 140 tested, 93% active
FDH counter = Counterscreen for JMJD2E Inhibitors: qHTS Assay for Inhibitors of Formaldehyde Dehydrogenase (FDH); Potency, µM (titrated, usually from 56.7 µM), without a hit: top-dose activity, negative = inhibition, most hits filed as inhibitors; FDH enzyme assay, NADH fluorescence kinetic; 140 tested, 10% active; shares compounds with JMJD2A Tudor
JMJD2E MALDI inh = MALDI-TOF-MS Assay for Inhibitors of Human Jumonji Domain Containing 2E (JMJD2E). shares compounds with JMJD2A Tudor. recombinant JMJD2E demethylation, MALDI-TOF-MS. Potency, µM, hits mostly inhibitors. 45 tested, 90% active;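 active = compounds whose IC50 for blocking JMJD2E demethylation is below 100 µM; inconclusive = dose dependent effect but IC50 above 100 µM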
G9a inh-2 = qHTS Assay for Inhibitors of Histone Lysine Methyltransferase G9a: Hit Confirmation; Potency, µM, usual class: inhibitors; shares compounds with JMJD2A Tudor; G9a H3K9 monomethylation, AlphaScreen, 2 h; 370 tested, 89% active; also: potency is read from the fitted curve at half-maximal effect; nearly all actives have a fitted effect of over 65% in size
* hit, by the source's call; [ ] = remark or other dose. A selection: hits, their analogues and other compounds. The true share with any hit is near 10%. Unless noted, calls follow the shape of the dose curve; as a rule, active = well fitted curve in the direction sought with a large enough effect; inconclusive = small, poorly fitted or top-dose-only effect, or another doubt; inactive = no such curve, though single readings can be large; an effect the other way counts as inactive or inconclusive.

Results for CCOC(=O)c1c(C)[nH]c(C(=O)NCc2ccccn2)c1C ?
JMJD2A Tudor: -8%; G9a inh-1: -28%; GLS inh: -5%; HP1b chromo inh: 37%; BAZ2B block: 5%

How did COc1ccc(N2CCC(CNC(=O)Nc3ccc(C)c(C)c3)C2)cc1 (centres undefined) do in these assays?
JMJD2A Tudor: 25µM*; G9a inh-1: 2µM*; GLS inh: 4%; HP1b chromo inh: inconclusive; BAZ2B block: 40µM*; G9a inh-2: 2.5*

How did O=C(NCC(c1ccco1)N1CCCCC1)c1ccc(S(=O)(=O)Nc2ccccc2)cc1 (centres undefined) do in these assays?
JMJD2A Tudor: -15%; G9a inh-1: 3%; GLS inh: -5%; HP1b chromo inh: 8%; BAZ2B block: -1%

Results for CN(CC(=O)Nc1ccc(F)c(F)c1F)C(=O)C1CCCN1C(=O)c1cccs1 (centres undefined) ?
GLS inh: 5%

What do the screens show for `Cc1nc(N/N=C/c2cccc(F)c2)cc(N2CCOCC2)n1`?
JMJD2A Tudor: -18%; G9a inh-1: -5%; GLS inh: -15%; HP1b chromo inh: 24%; BAZ2B block: 2%

What do the screens show for `Cn1c(SCC(=O)NC(C)(C)C)nnc1-c1cccc(NC(=O)c2ccccc2F)c1`?
JMJD2A Tudor: inconclusive; G9a inh-1: inconclusive; GLS inh: -6%; HP1b chromo inh: 16%; BAZ2B block: 7%; G9a inh-2: 1.4*

Results for Oc1ccc(COCc2ccccc2)c2cccnc12 ?
JMJD2A Tudor: inconclusive; G9a inh-1: 23%[12.7 µM]; GLS inh: 0%; HP1b chromo inh: 45%; BAZ2B block: 28µM*; JMJD2E confirm: 23µM*; FDH counter: -36%; JMJD2E MALDI inh: 25*

What do the screens show for `CCOC(=O)CCc1c(C)nc2cc(-c3ccc(Cl)cc3)[nH]n2c1=O`?
JMJD2A Tudor: 4%; G9a inh-1: -1%[12.7 µM]; GLS inh: -11%; HP1b chromo inh: 33%; BAZ2B block: 5%

How did CCc1ccc(NC(=O)CS(=O)CC(=O)NCC2OCCc3ccccc32)cc1 (centres undefined) do in these assays?
JMJD2A Tudor: -21%; G9a inh-1: 14%[59 µM]; GLS inh: -6%; HP1b chromo inh: 19%; BAZ2B block: 6%

How did CC(C)OC(=O)C[N+](C)(C)CCN1C(=O)C2C(c3ccccc3)C=CC(c3ccccc3)C2C1=O (centres undefined) do in these assays?
JMJD2A Tudor: -3%; G9a inh-1: -20%; GLS inh: 0%; HP1b chromo inh: 56%; BAZ2B block: -8%

What do the screens show for `COc1ccc(CN2CCc3c([nH]c4ccccc34)C2)cc1Br`?
JMJD2A Tudor: 20µM*; G9a inh-1: inconclusive; GLS inh: 7%; HP1b chromo inh: -23%; BAZ2B block: 14µM*; G9a inh-2: 5*

Results for Cc1ccc(C)c2sc(NC(=O)c3ccc(N4C(=O)CCC4=O)cc3)nc12 ?
JMJD2A Tudor: -6%; G9a inh-1: 10%; GLS inh: 2%; HP1b chromo inh: 15%; BAZ2B block: -1%

How did CCOc1ccc(NC(=O)NCC2CCN(c3ccc(OC)cc3)C2)cc1 (centres undefined) do in these assays?
JMJD2A Tudor: -34%; G9a inh-1: 1µM*; GLS inh: 15%; HP1b chromo inh: -16%; BAZ2B block: -7%; G9a inh-2: 1.1*

What do the screens show for `COc1ccccc1-n1c(=O)c(C#N)c(-c2ccc([N+](=O)[O-])cc2)c2cc(C(=O)c3cc(F)ccc3O)cnc21`?
JMJD2A Tudor: -35%; G9a inh-1: inconclusive; GLS inh: 9%; HP1b chromo inh: 17%; BAZ2B block: inconclusive

How did COc1ccc(N2CCC(CNS(=O)(=O)c3cccc(C(F)(F)F)c3)C2)cc1 (centres undefined) do in these assays?
JMJD2A Tudor: 40µM*; G9a inh-1: inconclusive; GLS inh: 21%; HP1b chromo inh: inconclusive; BAZ2B block: 10µM*; G9a inh-2: 0.45*

Results for CC(C(=O)NC(=O)NC1CCCCC1)N1CCN(c2ccc(O)cc2)CC1 (centres undefined) ?
JMJD2A Tudor: 22µM*; G9a inh-1: 1.3µM*; GLS inh: -1%; HP1b chromo inh: 79µM*; BAZ2B block: inconclusive; G9a inh-2: 0.56*

What do the screens show for `COc1ccc(N2CCC(CNC(=O)Nc3ccc(OC)cc3OC)C2)cc1` (centres undefined)?
JMJD2A Tudor: 45µM*; G9a inh-1: inconclusive; GLS inh: 59%; HP1b chromo inh: -78%; BAZ2B block: 40µM*; G9a inh-2: 2.5*

Results for CC(=C1C2C=CC1C1C(=O)NC(=O)C21)c1ccccc1 (centres undefined) ?
JMJD2A Tudor: 2%; G9a inh-1: 5%[59 µM]; GLS inh: -3%; HP1b chromo inh: 28%; BAZ2B block: -11%

What do the screens show for `Cc1ccsc1C(=O)Nc1cc(Cl)ccc1-n1cncn1`?
JMJD2A Tudor: -8%; GLS inh: 0%; HP1b chromo inh: 37%

Results for CC(C)c1nc2oc3c(N4CCNCC4)ncnc3c2c2c1CCC2 ?
JMJD2A Tudor: -4%[11.4 µM]; GLS inh: -8%; HP1b chromo inh: 67%
